CHRM1 agonist = human M1 muscarinic receptor agonists, primary screen, Fluo-8 calcium fluorescence, CHO-K1 cells, HTS; Muscarinic acetylcholine receptor M1 (Homo sapiens), P11229; CHO-K1 hM1, agonist mode; 0% DMSO, 100% acetylcholine EC100; activation, % at 3 µM; 360,000 compounds, 0.33% hits; AID 588814, 2011;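 active = activation above the run's mean compound activation plus 3 SD, cut at about 16% in these data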;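 note: peak over basal fluorescence ratio within a 140 s kinetic read after compound addition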
Target sequence (P11229 whole entry, looked up): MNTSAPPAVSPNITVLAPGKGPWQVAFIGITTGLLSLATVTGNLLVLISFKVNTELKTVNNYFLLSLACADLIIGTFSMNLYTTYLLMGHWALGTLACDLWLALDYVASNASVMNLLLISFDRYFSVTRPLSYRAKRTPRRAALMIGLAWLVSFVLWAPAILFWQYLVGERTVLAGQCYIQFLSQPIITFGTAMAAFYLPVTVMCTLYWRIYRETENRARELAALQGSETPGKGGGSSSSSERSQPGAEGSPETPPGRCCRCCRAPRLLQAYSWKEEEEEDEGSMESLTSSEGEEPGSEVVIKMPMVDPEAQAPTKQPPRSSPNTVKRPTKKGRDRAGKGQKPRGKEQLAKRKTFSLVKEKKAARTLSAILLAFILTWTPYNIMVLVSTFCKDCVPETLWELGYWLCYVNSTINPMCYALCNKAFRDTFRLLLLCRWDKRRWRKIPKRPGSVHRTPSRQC
M1 antag = human M1 muscarinic receptor antagonists, primary screen, CHO-K1 cells, Fluo-8 calcium fluorescence, 1536-well; Muscarinic acetylcholine receptor M1 (Homo sapiens), P11229; CHO-K1 hM1, ACh EC80 antagonist; inhibition, % at 3 µM; 360,000 compounds, 1.3% hits; AID 588852, 2011;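 active = percent inhibition above its own plate's cutoff, namely the mean of that plate's compound wells plus 3 SD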;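 note: peak over basal fluorescence ratio during 140 s after agonist addition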
M1 PAM parental = nonselective calcium activators in parental CHO-K1 cells, primary screen, counter-screen for M1 PAM project, cell-based, Fluo-8 calcium fluorescence, full deck, 1536-well. ATP EC20; 0% at ATP EC20, 100% at ATP max. activation, % at 3 µM. 360,000 compounds, 0.02% hits;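 active = activation above the run cutoff, the mean activation of all test compounds plus 3 SD, cut at about 40% in these data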;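 note: peak over basal fluorescence ratio in a 140 s read after ATP addition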
CHO-K1 Ca antag = M1 antagonist counterscreen hit in parental CHO-K1 cells | AID 602250 | ATP-induced calcium, Fluo-8 fluorescence | 360,000 compounds, 0.6% hits | inhibition, % at 3 µM;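 active = inhibition above a per-plate cutoff, the plate's mean sample inhibition plus 3 SD, cut at about 24% in these data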
CHRM1 PAM = human M1 muscarinic receptor positive allosteric modulators, primary screen, CHO-K1 cells, Fluo-8 calcium fluorescence, 1536-well. Muscarinic acetylcholine receptor M1 (Homo sapiens), P11229. CHO-K1 hM1, ACh EC20; 0% = ACh EC20, 100% = maximal ACh. activation, % at 3 µM. 360,000 compounds, 0.088% hits; in the data active = activation above about 19%, passing the limit was not always enough
CHO-K1 Ca ag = counter-screen for M1 agonists: effect in parental CHO-K1 cells; Fluo-8 calcium fluorescence; scaled to maximal ATP response, vehicle zero; activation, % at 3 µM; 360,000 compounds, 0.48% hits; AID 602248, 2012; in the data active = activation above about 15%;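 note: untransfected CHO-K1 host cells lacking M1 receptor as counterscreen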
Hits are given with their value; - = inactive. The list is not random: actives were taken first. Their share in the collection is about 2.4%.

SMILES | CHRM1 agonist | M1 antag | M1 PAM parental | CHO-K1 Ca antag | CHRM1 PAM | CHO-K1 Ca ag
CSC(=Nc1ccccc1)N=C(SCc1ccccc1)N(C)C | - | 49 | - | - | - | -
COc1ccc(/C(C)=N/NC(=O)c2ccc(CSc3cccc4cccnc34)cc2)cc1OC | 51 | - | - | - | - | -
CC(NC(=O)c1ccccc1NC(=O)CN1CCc2ccccc2C1)c1ccccc1 (stereo not drawn) | - | - | 40 | - | - | -
Cc1ccc([N+](=O)[O-])c(OCCN2C(=O)NC(C)(C)C2=O)c1 | - | - | - | - | - | -
COc1ccc(CNC(=O)[C@@H](NC(=O)C2CCN(C(=O)[C@@H](N)Cc3ccccc3)CC2)C(C)C)cc1 | - | - | - | - | - | -
Cn1c(SCC(=O)c2ccc(O)cc2O)nnc1-c1ccccc1 | - | - | - | - | - | -
Cc1c2cnn(CC(=O)NCCN3CCOCC3)c(=O)c2c(C)n1Cc1ccccc1 | - | 32.5 | - | - | - | -
O=C(NCc1ccco1)c1ccc(CN2CCOCC2)cc1 | - | - | - | 24.2 | - | -
Cn1c(=O)c2[nH]c(-c3ccc(S(=O)(=O)O)cc3)nc2n(C)c1=O | 29.2 | - | - | - | - | -
Cc1[nH]nc(SCC(=O)NC(C)c2ccccc2)c1[N+](=O)[O-] (stereo not drawn) | - | - | - | 25 | - | -
C=CCn1c(C)c(C(C)=O)c(N2CCN(c3ccccc3)CC2)nc1=S | - | 89 | - | - | - | -
COc1ccc(Cn2c(C)nc([N+](=O)[O-])c2SCC(=O)O)cc1[N+](=O)[O-] | - | - | - | - | - | -
COCCNC(=S)N(CCO)Cc1cc2cc3c(cc2[nH]c1=O)OCCO3 | - | - | - | - | - | -
CC(C)OC(=O)NCCOC(=O)Nc1ccc(Cl)c(Cl)c1 | - | - | - | - | - | -
Nc1nnc(CSCc2ccc(Cl)cc2)s1 | - | - | - | - | - | -
CC1c2cc3c(cc2CCN1CC(=O)Nc1ccc(S(=O)(=O)N2CCCC2)cc1)OCCCO3 (stereo not drawn) | - | 102 | - | - | - | -
O=S(=O)(Nc1cccc(F)c1)c1cccc2nsnc12 | - | - | - | - | - | -
Cc1cc(C)c(OCC(=O)Nc2nnc(C3CC3)s2)c(C)c1 | - | - | - | - | - | -
Cc1ccc(S(=O)(=O)NNC(=O)C2CCN(Cc3ccccc3)CC2)cc1 | - | 80 | - | - | - | -
Cn1nc(C(F)(F)F)c(-c2cccc(C(F)(F)F)c2)c1NC(=O)Nc1ccc(F)cc1 | - | 37.6 | - | 33.2 | - | 15.3
COc1cccc(CN(C)C(=O)CC[C@H]2O[C@@H](n3ccc(=O)[nH]c3=O)[C@H](O)[C@@H]2O)c1 | - | - | - | - | - | -
CCCC1/C(=N/O)CC(c2ccccc2)NC1c1ccccc1 (stereo not drawn) | - | - | - | 37.0 | - | 17.9
Cc1ccc2c(c1)C(=O)N1[C@H]3c4cc(Cl)ccc4OC[C@@H]3[C@H](c3ccccc3)[C@]1(C)C(=O)N2 | - | - | - | - | - | -
CSc1ccc(NC(=O)NCc2cccnc2)cc1 | - | - | - | - | - | -
COc1cccc(C(=O)C2CCCN(Cc3cccc(-n4nc(C)cc4C)c3)C2)c1 (stereo not drawn) | - | 60 | - | - | - | -
O=C(c1ccc(NS(=O)(=O)/C=C/c2ccccc2)cc1)N1CCCCC1 | - | - | - | - | - | -
Nc1ccn([C@@H]2O[C@H](CNCc3cc(Cl)ccc3OCc3ccc(Cl)cc3)[C@@H](O)[C@H]2O)c(=O)n1 | - | - | - | - | - | -
COc1ccc(CCC(=O)N2CCCC(Nc3ccccc3)C2)cc1OC (stereo not drawn) | - | - | - | - | - | -
OC1(CC#CCN2CCCCC2)c2ccccc2-c2ccccc21 | - | 55 | - | - | - | -
COc1cc2c(cc1OC)C(=O)N1[C@H]3c4ccccc4OC[C@@H]3[C@H](c3ccccc3)[C@]1(C)C(=O)N2 | - | - | - | - | - | -

Bioassay records (PubChem BioAssay)
